Assay results taken from PubChem BioAssay (NCATS).
Inconclusive results are not listed. Entries that show only a call come without a potency. Values without a mark were called inactive. The source made the active and inactive calls. Calls come from the whole dose curve; as a rule, active = well fitted curve in the direction sought with a large enough effect; inconclusive = small, poorly fitted or top-dose-only effect, or another doubt; inactive = no such curve, though single readings can be large; an effect the other way counts as inactive or inconclusive.

Key:
[1] = Quantitative highthroughput screen to assess conditional lethalithy of NOMO1 cells grown in RPMI1640 with untreated serum (RPMI+s) (AID 1963876); conditions: NOMO1 AML cells in RPMI+serum, CellTiter-Glo viability, 48 h; series mostly up to 45.8 µM; note: nearly all actives have a fitted effect of over 35% in size; note: potency is the fitted concentration of half-maximal effect
Procedure, shortened: (§1)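 Each medium arm—HPLM with 10% dialyzed FBS, or RPMI1640 with 5 mM glucose and 10% untreated or dialyzed FBS—was screened against an 11-point, 3-fold compound titration for 48 h at 37 °C, with CellTiter-Glo luminescence as endpoint.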

[2] = Quantitative highthroughput screen to assess conditional lethalithy of NOMO1 cells grown in RPMI1640 with dialyzed fetal bovine serum (RPMI+ds) (AID 1963877); conditions: NOMO1 in RPMI+dialyzed FBS viability, ATP luminescence, 48 h; series mostly up to 45.8 µM; note: nearly all actives have a fitted effect of over 30% in size; note: potency is the fitted concentration of half-maximal effect
Procedure, shortened: as §1

[3] = Quantitative highthroughput screen to assess conditional lethalithy of NOMO1 cells grown in Human Plasma-Like Medium with dialyzed fetal bovine serum (HPLM+ds) (AID 1963878); conditions: NOMO1 AML cells in HPLM+ds, CellTiter-Glo viability, 48 h; series mostly up to 45.8 µM; note: nearly all actives have a fitted effect of over 35% in size
Procedure, shortened: as §1

[4] = Cellular viability qHTS for adrenocortical cancer (ACC) cell line SW-13 (AID 1963989); conditions: SW-13 ACC cells viability, CellTiter-Glo, 48 h; activity (max response): stronger effect = lower value;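 note: cells grown in serum-free medium with ITS supplement; nearly all actives have a fitted effect of over 65% in size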
Procedure, shortened: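 Viability was read as CellTiter-Glo luminescence after 48 h compound treatment (up to 46 uM final) of SW-13 cells grown serum-free; titration curves were fit with a four-parameter logistic model to give IC50 and efficacy.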

[5] = Cellular viability qHTS for adrenocortical cancer (ACC) cell line NCI-H295R (AID 1963990); conditions: CellTiter-Glo ATP luminescence, 48 h; series mostly up to 46.1 µM; note: nearly all actives have a fitted effect of over 60% in size
Procedure, shortened: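 CellTiter-Glo ATP luminescence, read 48 h after compound addition, measured viability of NCI-H295R adrenocortical cells grown serum-free with ITS. Final concentrations spanned up to 46 uM. Data normalized to DMSO and doxorubicin, fitted for IC50 and maximal response.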

[6] = Quantitative highthroughput screen to assess conditional lethalithy of P12 Ichikawa cells grown in RPMI1640 with untreated serum (RPMI+s) (AID 1963881); conditions: ATP luminescence, 48 h; Potency: viability; series mostly up to 45.8 µM; note: nearly all actives have a fitted effect of over 35% in size; note: potency is the fitted concentration of half-maximal effect
Procedure, shortened: as §1

[7] = Quantitative highthroughput screen to assess conditional lethalithy of SEM cells grown in Human Plasma-Like Medium with dialyzed fetal bovine serum (HPLM+ds) (AID 1963882); conditions: SEM B-ALL cells in HPLM+ds, CellTiter-Glo viability, 48 h; series mostly up to 45.8 µM; note: nearly all actives have a fitted effect of over 35% in size; note: potency is the fitted concentration of half-maximal effect
Procedure, shortened: as §1

[8] = Quantitative highthroughput screen to assess conditional lethalithy of SEM cells grown in RPMI1640 with dialyzed fetal bovine serum (RPMI+ds) (AID 1963884); conditions: SEM B-ALL cells, RPMI+dialyzed FBS, CellTiter-Glo viability, 48 h; series mostly up to 45.8 µM; note: nearly all actives have a fitted effect of over 35% in size; note: potency is the fitted concentration of half-maximal effect
Procedure, shortened: as §1

[9] = Quantitative highthroughput screen to assess conditional lethalithy of SEM cells grown in RPMI1640 with unreated serum (RPMI+s) (AID 1963883); conditions: SEM B-ALL cells, CellTiter-Glo viability, 48 h; series mostly up to 45.8 µM; note: nearly all actives have a fitted effect of over 35% in size; note: potency is the fitted concentration of half-maximal effect
Procedure, shortened: as §1

[10] = Quantitative highthroughput screen to assess conditional lethalithy of P12 Ichikawa cells grown in Human Plasma-Like Medium with dialyzed fetal bovine serum (HPLM+ds) (AID 1963879); conditions: ATP luminescence, 48 h; Potency: viability; series mostly up to 45.8 µM; note: nearly all actives have a fitted effect of over 35% in size; note: potency is the fitted concentration of half-maximal effect
Procedure, shortened: as §1

[11] = Quantitative highthroughput screen to assess conditional lethalithy of P12 Ichikawa cells grown in RPMI1640 with dialyzed fetal bovine serum (RPMI+ds) (AID 1963880); conditions: ATP luminescence, 48 h; Potency: P12-Ichikawa viability; series mostly up to 45.8 µM; note: nearly all actives have a fitted effect of over 35% in size; note: potency is the fitted concentration of half-maximal effect
Procedure, shortened: as §1

CC1COC2(CCN(c3nc(=O)c4cc(C(F)(F)F)cc([N+](=O)[O-])c4s3)CC2)O1 (centres undefined)
Potency [1]: inactive
Potency [2]: inactive
Potency [3]: inactive
activity (max response) [4]: -6.91%
Potency [5]: inactive

O=C1c2c(O)cc(O)cc2O[C@H](c2cc(O)c(O)c(O)c2)[C@H]1O
Potency [1]: inactive
Potency [2]: inactive
Potency [3]: inactive
Potency [6]: inactive
Potency [7]: 3.72 µM (active)
Potency [8]: 5.26 µM (active)

COc1cc(N2CCN(C)CC2)ccc1Nc1nc(N)c(C(=O)c2c(Cl)cccc2Cl)s1
Potency [1]: inactive
Potency [2]: inactive
Potency [3]: inactive
Potency [9]: 20.9 µM (active)
Potency [8]: 20.9 µM (active)

CC1(C)OC2CC3C4CC(F)C5=CC(=O)C=CC5(C)C4C(O)CC3(C)[C@]2(C(=O)CO)O1 (some centres undefined)
Potency [1]: inactive
Potency [2]: inactive
Potency [3]: inactive
Potency [7]: 2.35 µM (active)

CC(=O)SC[C@@H](C)C(=O)N1CCC[C@H]1C(=O)N[C@@H](Cc1ccccc1)C(=O)O
Potency [1]: inactive
Potency [2]: inactive
Potency [10]: inactive
Potency [11]: inactive
Potency [9]: inactive
Potency [8]: inactive
activity (max response) [4]: 16.6%
Potency [5]: inactive

O=C1c2ccccc2-c2n[nH]c3cccc1c23
Potency [1]: 14.8 µM (active)
Potency [2]: 23.5 µM (active)
Potency [10]: 14.8 µM (active)
Potency [11]: 16.6 µM (active)
Potency [6]: 16.6 µM (active)
activity (max response) [4]: -13.1%

O=c1c(-c2ccc(O)cc2)coc2cc(O)cc(O)c12
Potency [1]: inactive
Potency [2]: inactive
Potency [10]: inactive
Potency [8]: inactive
Potency [5]: inactive

O=C(C=Cc1ccc(O)cc1)c1ccc(O)cc1O
Potency [1]: inactive
Potency [2]: inactive
Potency [11]: 13.2 µM (active)
Potency [6]: 16.6 µM (active)
Potency [9]: 18.7 µM (active)
Potency [8]: 18.7 µM (active)

COC1CCC(C(=O)c2ccc3nc4c(cc3c2)CCCO4)CC1 (centres undefined)
Potency [1]: inactive
Potency [2]: 18.7 µM (active)
Potency [10]: inactive
Potency [6]: inactive
Potency [7]: inactive
Potency [8]: 3.32 µM (active)
activity (max response) [4]: 3.89%
Potency [5]: inactive

O=S(=O)(NCCNCC=Cc1ccc(Br)cc1)c1cccc2cnccc12
Potency [1]: inactive
Potency [2]: inactive
Potency [10]: inactive
Potency [6]: inactive

CC=CCC=CCCC(=O)[C@H]1O[C@@H]1C(N)=O
Potency [1]: inactive
Potency [2]: inactive
Potency [11]: inactive
Potency [6]: inactive

COc1ccc(Nc2nccc(NCCO)n2)cc1
Potency [1]: inactive
Potency [2]: inactive
Potency [10]: inactive
Potency [11]: inactive
Potency [6]: inactive
Potency [7]: inactive
Potency [9]: inactive
Potency [8]: inactive
activity (max response) [4]: 5.92%
Potency [5]: inactive

CC(=Cc1ccccc1)C=C1SC(=S)N(CC(=O)O)C1=O
Potency [1]: inactive
Potency [2]: inactive
Potency [10]: inactive
Potency [11]: inactive
Potency [6]: inactive
Potency [7]: inactive
Potency [9]: 5.9 µM (active)
Potency [8]: inactive

Cc1[nH]c(C=C2C(=O)Nc3ccc(S(=O)(=O)Cc4c(Cl)cccc4Cl)cc32)c(C)c1C(=O)N1CCC[C@H]1CN1CCCC1
Potency [1]: inactive
Potency [2]: inactive
Potency [10]: inactive
Potency [6]: inactive
Potency [7]: 2.35 µM (active)

C[C@@]12C[C@@]3(O)O[C@@H](O1)[C@]1(COC(=O)c4ccccc4)[C@@H]3C[C@@]12O[C@@H]1O[C@H](CO)[C@@H](O)[C@H](O)[C@@H]1O
Potency [1]: inactive
Potency [2]: inactive
Potency [11]: inactive
Potency [6]: inactive
Potency [7]: inactive
Potency [9]: inactive
Potency [8]: inactive

OC[C@H]1O[C@@H](n2cnc3c2NC=NC[C@@H]3O)C[C@H]1O
Potency [1]: inactive
Potency [2]: inactive
Potency [10]: inactive
Potency [11]: inactive
Potency [6]: inactive
Potency [9]: inactive
Potency [8]: inactive

Cn1cc(-c2ccc3nnc(Sc4ccc5ncccc5c4)n3n2)cn1
Potency [1]: inactive
Potency [2]: inactive
Potency [10]: inactive
Potency [6]: inactive
Potency [7]: inactive
Potency [9]: inactive
Potency [8]: inactive
activity (max response) [4]: -4.92%
Potency [5]: inactive

NC(=O)N1c2ccccc2CC(=O)c2ccccc21
Potency [1]: inactive
Potency [2]: inactive
Potency [10]: inactive
Potency [11]: inactive
Potency [6]: inactive
Potency [7]: inactive
Potency [8]: inactive
activity (max response) [4]: 10.8%

O=C1C(CCC(O)c2ccc(F)cc2)C(c2ccc(O)cc2)N1c1ccc(F)cc1 (centres undefined)
Potency [1]: inactive
Potency [2]: inactive
Potency [11]: inactive
Potency [6]: inactive
Potency [7]: inactive
Potency [9]: inactive
Potency [8]: inactive

CC(=O)O[C@]1(C(C)=O)CC[C@@H]2[C@@H]3C[C@H](C)C4=CC(=O)CC[C@]4(C)[C@H]3CC[C@@]21C
Potency [1]: inactive
Potency [2]: inactive
Potency [10]: inactive
Potency [11]: inactive
Potency [7]: inactive
Potency [9]: inactive
Potency [8]: inactive
